From paper PMC4552634, “A New Set of Chemical Starting Points with Plasmodium falciparum Transmission-Blocking Potential for Antimalarial Drug Discovery” (PLoS ONE, 2015)
Screen size: about 13,000 compounds; about 3,200 (25%) showed an effect of 50% or more. This is one part of the list.

system: P. falciparum stage V gametocytes; parameters: BacTiter-Glo ATP luminescence viability of purified stage V gametocytes in 384-well plates, per cent inhibition versus DMSO; details: 48 h, 5 µM; inhibitor

SMILES | % Inhibition
O=C(Nc1ccccc1-c1nc2ccccc2s1)C(Cl)(Cl)Cl [TCMDC-123676] | 7.005%
Fc1ccc(-c2cc3ncnc(N4CCN(CCN5CCCC5)CC4)c3s2)cc1 [TCMDC-125053] | 6.032%
Cc1cnc(NCC2CCCCC2)nc1NCC(=O)Nc1ccccc1 [TCMDC-134753] | -41.32%
O=C(/C=C/c1ccc(Cl)c(Cl)c1)NC1CCC(CN2CCC(c3nc4ccccc4n3CCCO)CC2)CC1 (stereo not shown) [TCMDC-140313] | 5.954%
COc1ccc2nccc(N3CCCN(CCNCc4ccc5c(n4)NC(=O)CS5)CC3)c2n1 [TCMDC-134640] | 33.98%
FC(F)(F)c1ccc2nc(-c3cccc(-c4ccc(CNCc5ccccc5)cc4)c3)[nH]c2c1 [TCMDC-132712] | -50.86%
CO/C(=C\C=C\c1cc2cc(Cl)c(Cl)cc2[nH]1)C(=O)NCCCN1CCN(C2CCCCC2)CC1 [TCMDC-139296] | -42.38%
CCCCCCCc1c(C)[nH]c2cccc(OC)c2c1=O [TCMDC-138014] | 32.1%
Cc1cc(NCCC(=O)Nc2ccccc2)nc(NCCc2ccc(F)cc2)n1 [TCMDC-134783] | 44.82%
Cc1[nH]c2ccccc2c1C1=CCN(CCCCC2(C)C(=O)Nc3ccccc32)CC1 (stereo not shown) [TCMDC-140740] | -83.27%
COc1cccc(Cc2cnc3nc(N)nc(N)c3c2C)c1 [TCMDC-138060] | -3.76%
Brc1ccsc1-c1nc(NC2CCN(Cc3ccccc3)CC2)no1 [TCMDC-134188] | 10.75%
O=C(Nc1ccc2c(c1)CCC2)c1ccc(N2CCN(c3ccncc3)CC2)cc1 [TCMDC-135127] | 32.87%
O=C(/C=C/c1ccc(Cl)c(Cl)c1)NCCCCCCN1CCN(C(=O)Nc2cccc(Cl)c2)CC1 [TCMDC-135831] | -35.92%
N#Cc1ccc(N(CCOc2ccc3c(c2)CCC(=O)N3)Cc2ccccc2C(F)(F)F)cc1C(F)(F)F [TCMDC-132801] | 23.33%
O=C(NC1CCCC1)c1ccc(N2CCC(NCc3cc4cc(Cl)ccc4[nH]3)CC2)cc1 [TCMDC-124662] | -4.187%
CCCNCc1c(O)ccc2c(CNCCC)c(O)ccc12 [TCMDC-137593] | -47.95%
Cc1c(C)c2c(c(C)c1O)CC[C@](C)(C(=O)N1CCC(CCN3CCC(c4c[nH]c5ccccc45)CC3)CC1)O2 [TCMDC-139891] | 102.8%
COc1cccc(-c2cc(-c3ccc(NC(=O)c4ccccc4)cc3)c3c(N)ncnc3n2)c1 [TCMDC-134855] | -19.07%
CN(C)CCOc1ccc(-c2cc(-c3ccc(Cl)c(O)c3)c(-c3ccncc3)[nH]2)cc1 [TCMDC-141255] | -84.18%
NC1=NC(c2ccccc2)N(OCc2ccccc2)C(N)=N1 (stereo not shown) [TCMDC-131586] | -5.605%
Nc1nc(N)c2c(ccc3c2ccn3Cc2cccc(F)c2)n1 [TCMDC-137810] | 101.3%
CCN(CC)Cc1cc(Nc2ccnc3cc(Cl)ccc23)ccc1O [TCMDC-123932] | -15.23%
NC(N)=Nc1nc(-c2cccc(NC(=O)NCc3cccc4ccccc34)c2)cs1 [TCMDC-139552] | 11.54%
O=C(NC1CCN(Cc2ccccc2)CC1)c1cc(-c2ccncc2)c(-c2ccc(Cl)c(O)c2)o1 [TCMDC-135453] | 2.681%
CS(=O)(=O)N(CC(O)Cn1c2ccc(Cl)cc2c2cc(Cl)ccc21)c1ccccc1 (stereo not shown) [TCMDC-124039] | 35.36%

SMILES | % Inhibition
O=C(NC1CCC(CN2CCC(c3c[nH]c4ccccc34)CC2)CC1)c1cc2cccc([N+](=O)[O-])c2[nH]1 (stereo not drawn) [TCMDC-139879] | 95.83%
CCCC1N=C(N)N=C(N)N1c1ccccc1 (stereo not drawn) [TCMDC-131293] | -19.04%
CC(C)CCN1CCC(Oc2ccc(NC(=O)c3cccs3)cc2Cl)C1 (stereo not shown) [TCMDC-133979] | 54.06%
CN(C)CC1c2[nH]c3ccccc3c2CCN1C(=O)Nc1ccc(Cl)c(Cl)c1 (stereo not shown) [TCMDC-139004] | 3.866%
CNS(=O)(=O)c1ccc2c(c1)nc(C1CCN(CC3CCC(NC(=O)/C=C/c4ccc(Cl)c(Cl)c4)CC3)CC1)n2C (stereo not shown) [TCMDC-140374] | 8.841%
CCN(CC)CCCNc1nccc(N(C)c2ccc(NC(=O)Nc3cc(C(F)(F)F)ccc3F)cc2)n1 [TCMDC-141634] | 97.67%
CCc1ccc(NC(=O)c2cccc(CN3CCCN(CC4CCCCC4)CC3)c2)cc1 [TCMDC-135988] | -39.09%
C[C@H](NC(=O)c1c(OC2CN(C(c3ccccc3)c3ccccc3)C2)c(-c2ccccc2)nc2ccccc12)C1CCCCC1 [TCMDC-135543] | -26.28%
O=c1cc(NC[C@H]2CCC[C@@H]2NC2CCCc3c2[nH]c2ccccc32)[nH]c2ccccc12 (stereo partly drawn) [TCMDC-139785] | 10.53%
COc1cc(C2Nc3ccc4ccccc4c3C3=C2C(=O)CC(C)(C)C3)ccc1Oc1ccc([N+](=O)[O-])cc1C#N (stereo not drawn) [TCMDC-125717] | 30.01%
Cc1c(CNCCCNc2nc3ccccc3[nH]2)sc(C(F)F)c1Br [TCMDC-141323] | 13.37%
Cc1ccc(-n2c(Sc3ncnc4sccc34)nnc2N2CCCC2)cc1 [TCMDC-125247] | 65.97%
Oc1ccccc1CN1CCN(C(c2ccccc2)c2ccccc2)CC1 [TCMDC-124458] | 18.52%
Cn1c(Cc2ccccc2)nnc1Sc1ccc(C#N)c([N+](=O)[O-])c1 [TCMDC-135608] | 73.99%
CC(C)(C)c1ccc(-c2cc3c(ccc4nc(N)nc(N)c43)[nH]2)cc1 [TCMDC-137977] | 117.8%
Cc1oc(-c2cccc(Oc3ccccc3)c2)nc1CN(Cc1cnn(C)c1)C(C)C [TCMDC-124609] | -17.42%
CC(C)(CNC(=O)C1CCN(Cc2ccc(Cl)cc2)CC1)c1nc(-c2ccc(Cl)c(O)c2)c(-c2ccncc2)[nH]1 [TCMDC-141138] | -35.73%
CN1CCCC(CN2CCN(Cc3cccc(-c4ccc(-c5nc6ccc(C(F)(F)F)cc6[nH]5)cc4)c3)CC2)C1 (stereo not shown) [TCMDC-133882] | 68.4%
CC(C)(C)c1ccc(-c2nnc(N)nc2N)cc1 [TCMDC-137284] | -12.55%
CN1CCN(c2ccc(Nc3nccc(-c4cnn5ncccc45)n3)cc2Cl)CC1 [TCMDC-138688] | 55.04%
O=C(/C=C/c1ccc(Cl)c(Cl)c1)NCCCCCN1CC[C@H](NC(=O)c2sc3ccccc3c2Cl)C1 [TCMDC-139562] | 48.14%
CCN(CC)CCCN(CCCN(CC)CC)c1cc(C)nc(Nc2ccc(Br)cc2)n1 [TCMDC-138007] | 66.18%
COc1ccccc1CCN1CCC(CN(C)Cc2ccc(O)c(Cl)c2)CC1 [TCMDC-124611] | 14.29%
CS(=O)(=O)c1ccc(-c2cnc(N)c(-c3cccc(O)c3)c2)cc1 [TCMDC-133347] | 65.54%
CN(C)CCOc1cc(NC(=O)Nc2cccc3c(-c4ccncc4)cccc23)ccc1I [TCMDC-139143] | 27.84%
Cc1cc(N2CCC(N(C)C)C2)nc(Nc2ccc(Cl)cc2)n1 (stereo not shown) [TCMDC-137011] | -3.517%

SMILES | % Inhibition
O=C(Nc1cccc(CN2CCCN(Cc3cccc(Cl)c3)CC2)c1)c1ccc(-c2ccccc2)cc1 [TCMDC-141837] | -76.33%
CS(=O)(=O)Nc1cccc(-c2cnc3[nH]cc(-c4ccc(C(=O)O)cc4)c3c2)c1 [TCMDC-136215] | -36.34%
Brc1ccc(Nc2nc(NCC3CCCO3)c3ccccc3n2)cc1 (stereo not shown) [TCMDC-124563] | 15.52%
CC(=O)Nc1ccc(CN2CCC(NC(=O)c3ccc(-c4cccc(OC(C)C)c4)s3)CC2)cc1 [TCMDC-134335] | 1.059%
COc1cc2c(cc1NS(=O)(=O)c1ccc(OCc3ccc(Br)cc3)cc1)CCN(C1CCC1)CC2 [TCMDC-136020] | 14.15%
CC(=O)N(C)C1CCN(Cc2cccc(-c3ccc(-c4nc5cc(F)ccc5[nH]4)cc3)c2)C1.O=C(O)C(F)(F)F (stereo not shown) [TCMDC-133894] | 26.71%
Cc1ccc(/C=C/C(=O)NCCCCCN2CCN(C(=O)Nc3ccc(Cl)c(C(F)(F)F)c3)CC2)cc1 [TCMDC-136099] | 10.82%
Cc1cccc2[nH]c(-c3cccc(-c4cccc(NC(=O)c5ccc(C(N)=O)cc5)c4)c3)nc12 [TCMDC-132192] | -7.489%
COc1c(C2=CCN(CCCCNC(=O)c3ccc(-c4ccc(C#N)cc4)cc3)CC2)c(C)cc2c1C(C)(C)CCC2(C)C [TCMDC-135480] | 3.716%
COc1ccc(S(=O)(=O)NC2CCN(CCNC(=O)Nc3cc(C)nc4ccccc34)C2)cc1 (stereo not drawn) [TCMDC-136141] | -35.07%
O=C(NCCCCN1CC=C(c2ccc3c(c2OCc2ccccc2)CCCC3)CC1)c1ccc(-c2ccc(C(F)(F)F)cc2)cc1 [TCMDC-138746] | -33.61%
CCCCN(CCCC)C(=NC(=N)NCc1ccc(Cl)c(Cl)c1)NCCCCCCNC(=NC(=N)NCc1ccc(Cl)c(Cl)c1)N(CCCC)CCCC [TCMDC-131821] | 116.7%
COc1ccc2nccc(NCC3(O)CCC(NCc4ccc5c(n4)NC(=O)CS5)CC3)c2n1 (stereo not shown) [TCMDC-134313] | 46.62%
CCN(CC)S(=O)(=O)n1ncc2c3c(N)nc(N)nc3ccc21 [TCMDC-137302] | -23.31%
Cc1cccn2c(=O)c3cc(C(=O)NC4CCCCC4)c(=N)n(CCCn4ccnc4)c3nc12 [TCMDC-125136] | 14.71%
NC1(C(=O)O)Cc2ccc(Cl)cc2C1 (stereo not shown) [TCMDC-131768] | 8.887%
CC(CN(C)C)C(=O)Nc1cccc(-c2cccc(-c3nc4ccccc4[nH]3)c2)c1 (stereo not shown) [TCMDC-137101] | 94.09%
N#Cc1ccccc1C(=O)N(Cc1cncn1Cc1cccc(F)c1)CC1CC1 [TCMDC-132459] | -1.299%
Cc1[nH]c(C)c(-c2ccc(OCCCc3ccccn3)cc2)c(=O)c1Br [TCMDC-135795] | 65.53%
Nc1nc(N)c2c(ccn2Cc2cc3c(cc2Cl)OCO3)n1 [TCMDC-137328] | -14.37%
CCN(CC)CCCNc1nccc(N2CCc3ncnc(Nc4ccc(OCc5cccc(F)c5)c(Cl)c4)c3C2)n1 [TCMDC-135406] | 102.3%
OCC1CCN(Cc2ccc(-c3ccc(-c4nc5ccc(F)cc5[nH]4)s3)cc2)CC1 [TCMDC-133127] | -4.488%
COc1cc(NC(=O)c2cc([N+](=O)[O-])ccc2NC(=O)CNC2CCCCC2C)cc(OC)c1 (stereo not shown) [TCMDC-125301] | -14.04%
Cc1cc(N[C@@H](CC(C)C)C(=O)NC2CCCC2)nc(NCC2CCCCC2)n1 [TCMDC-134936] | -32.07%
